In the library only some 21% were active in any assay of this set; here they are far more common.
SARS PLpro yeast = blocks SARS-CoV papain-like protease in a yeast assay; actives 0.19% (n = 330,000); Potency, µM (series often up to 32.9 µM), inactives show at the top dose activity, positive = growth rescue, usual class: activators; S. cerevisiae expressing SARS-CoV PLpro, growth rescue; calls by dose curve; further: potency means the concentration at half of the fitted maximal effect; 0% is about no effect; nearly all actives have a fitted effect of over 55% in size
Shiga toxin inh = blocks Shiga toxin action in Vero cells; Vero cells, Shiga toxin protein synthesis inhibition reporter; inhibition, % at 38.7 µM; actives 9.2% (n = 290,000); in the data active means inhibition mostly above about 28%, no sharp cut-off; inactive means mostly below about 43%; further: 0% is about no effect
NS1 function inh = blocks influenza NS1 protein function. Potency, µM (top dose mostly 46.1 µM), without a hit: top-dose activity, positive = more growth. actives 0.4% (n = 270,000); calls by dose curve; further: potency means the concentration at half of the fitted maximal effect; actives are rising curves; nearly all actives have a fitted effect of over 50% in size
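A cell-based growth assay was used: compounds that relieve NS1-induced slow growth of budding yeast raise OD600. Assay medium was yeast nitrogen base with ammonium sulphate and -URA supplement, pH 6.0, with 2% galactose.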
Pf growth 48h = inhibits P. falciparum growth in the first generation, 48 h; actives 5.9% (n = 310,000); Potency, µM (doses to about 28.7 µM), without a hit: top-dose activity change, negative = inhibition, hits mostly inhibitors; P. falciparum luciferase growth in erythrocytes, 48 h; further: potency means the concentration at half of the fitted maximal effect; on the % scale 0 is the no-effect control and ±100 the full control effect
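Compounds are pin-transferred into medium, infected erythrocytes (2% hematocrit, 0.1% parasitemia final) are added, and plates sit one parasite generation at 37 C in 5% CO2. Detection reagent is then added and luminescence measured.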
Pf growth 96h = inhibits malaria parasite growth, 96 h; P. falciparum luciferase reporter growth, 96 h; AID 504834; Potency, µM (highest dose often 28.7 µM), for the others: at the highest dose activity change, negative = inhibition, most hits filed as inhibitors; actives 6.9% (n = 320,000); further: potency means the concentration at half of the fitted maximal effect; on the % scale 0 is the no-effect control and ±100 the full control effect
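Delayed-death screen, second-generation endpoint: infected erythrocytes, 2% hematocrit, 0.05% parasitemia final; 96 hours at 37 C, 5% CO2; luciferase detection reagent; luminescence decrease equals reduced growth.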
Cycloheximide cs = counter-screen for Shiga toxin inhibitors: cycloheximide protein synthesis inhibition; cell reporter, cycloheximide protein synthesis inhibition counterscreen; max response, %; actives 12% (n = 300,000); in the data active means max response mostly above about 13%, no sharp cut-off; inactive means mostly below about 14%; further: read at 38.3 µM for the half of the compounds with a filed dose; 0% is about no effect
Numbers without * were called inactive; i = inactive; ? = inconclusive; . = no result shown; [ ] = remark or other dose. Unless noted, the call rests on the fitted dose curve; in most records, active means well fitted inhibition curve with a large enough effect; inconclusive means small, poorly fitted or top-dose-only effect, or another doubt; inactive means no such curve, though single readings can be large or run the other way.

SMILES	SARS PLpro yeast	Shiga toxin inh	NS1 function inh	Pf growth 48h	Pf growth 96h	Cycloheximide cs
CN1CCN(c2nc3c(c(=O)[nH]c(=O)n3C)n2CC(N)=O)CC1	1.7%	0.6	-4.2%	?	13.1µM*	-4.6
Cc1cc(C)n(-c2ccc(C(=O)NCC(c3ccco3)N3CCCC3)cc2)n1 (stereo unspecified)	-1.5%	.	.	?	5.22µM*	.
Clc1ccccc1N=C1NN=C(c2cccs2)CS1	-3.2%	97.8*	.	343.0%	227.8%	53.4*
CC(C)OC(=O)CC(=O)CSc1nc2c(cc1C#N)CCC2	1.9%	24.5	1.7%	0.8%	26.5%	14.2
O=c1c2ccccc2c(=O)n2n1Cc1ccccc1C2	.	20.3	-54.0%	54.3%	25.3%	14.2*
CCc1ccc(OCCCC(=O)Nc2nccs2)cc1	-0.1%	52.9*	-41.6%	?	1.0%	28.6*
CC(CCC(=O)O)(c1cc(Br)c(O)c(Br)c1)c1cc(Br)c(O)c(Br)c1	.	.	-5.3%	.	.	.
COC(=O)C(Cc1ccccc1)NC(=O)C(CC(C)C)NC(=O)OC(C)(C)C (stereo unspecified)	-3.9%	-6.3	-19.4%	-1.3%	24.4%	-2.4
O=C(NCc1ccccc1Cl)c1ccncc1	-1.5%	-2.0	-4.8%	4.5%	-11.5%	-1.6
COc1ccccc1CNC(=O)c1ccc(-c2ccccc2)cc1	15.7%	-12.5	8.6%	-1.1%	?	12.2
Cc1snc2sc(C(=O)c3ccc(Br)cc3)c(N)c12	-4.5%	28.3	0.6%	.	262.9%	26.6*
CCOc1cccc(/C=C/c2ccc3cccc(O)c3n2)c1OC	-2.2%	93.5*	-93.1%	?	?	51.9*
CCOC(=O)CN(C(=O)CSc1nnc2c(n1)[nH]c1ccccc12)c1ccccc1	1.1%	28.4	-7.4%	7.38µM*	?	7.6
CCOC(=O)Cc1csc(N)n1	7.6%	-9.8	4.9%	.	-15.6%	-4.7
COc1ccc(C(=O)Nc2c3c(nn2-c2ccc(Cl)cc2)CS(=O)(=O)C3)cc1	-0.4%	-2.8	-18.8%	?	?	-3.6
Cc1ccc(NC(=S)Nc2ccc(Br)cc2)cc1	-1.1%	17.4	-15.5%	32.7%	?	23.4
O=C1NC(=Nc2ccc(F)cc2)CS1	0.1%	-2.5	.	11.4%	?	-4.4
CCc1ccccc1NC(=O)N1CCC(NC(=O)C(Cc2ccc(OC)c(OC)c2)NC(C)=O)CC1 (stereo unspecified)	0.2%	-24.4	15.3%	?	11.7µM*	-1.5
Cc1ccccc1OCC(O)CO (stereo unspecified)	.	.	.	2.6%	-14.2%	.
CN(C)CCn1c(NCc2ccc3c(c2)OCO3)nc2ccccc21	-3.6%	-4.0	1.6%	33.3%	20.6%	-3.3
COc1ccc(-c2csc3nc(C)nc(N4CCCCC4)c23)cc1OC	-2.9%	27.6	.	?	4.65µM*	7.4
CC(NC(=O)c1cccs1)C(S)c1ccccc1 (stereo unspecified)	-0.5%	3.0	3.0%	-10.7%	?	1.4
COc1ccc(-c2csc(Nc3ccccc3)n2)cc1	-3.4%	97.2*	4.4%	54.5%	52.4%	29.3*
CCC(C(=O)N1CCN(Cc2ccc3c(c2)OCO3)CC1)n1c(=O)[nH]c2ccccc2c1=O (stereo unspecified)	1.6%	11.7	-3.0%	?	?	3.3
N/C(CC(=O)Nc1ccc(F)cc1F)=N\OC(=O)c1cccs1	0.8%	12.5	-1.3%	0.7%	0.0%	-2.3
SMILES	SARS PLpro yeast	Shiga toxin inh	NS1 function inh	Pf growth 48h	Pf growth 96h	Cycloheximide cs
CN(C(=O)CSc1nc2ccccc2n1C)C1CCS(=O)(=O)C1 (stereo unspecified)	-2.8%	.	.	-14.2%	20.4%	.
COc1ccc(C(CNC(=O)c2ccc(Cl)c(NC(=O)c3cccs3)c2)N2CCCC2)cc1 (stereo unspecified)	0.8%	.	.	10.4µM*	8.28µM*	.
O=C(c1ccccc1)N1CCN(Cc2ccccc2)CC1	-12.3%	-1.7	5.8%	13.7%	7.38µM*	-2.6
Cc1ccc(Oc2cc(C)nc(-c3ccccc3O)n2)cc1	-6.8%	32.7	-11.9%	18.6%	?	36.6*
COc1ccc(C(C)=O)cc1COC(=O)C(CO)NS(=O)(=O)c1ccc(Br)cc1 (stereo unspecified)	-3.2%	-15.9	.	-2.1%	-4.7%	1.0
CCC(=O)c1cc(F)c(N2CCN(S(=O)(=O)c3ccc(C)cc3)CC2)cc1C	-6.5%	12.3	-12.9%	?	10.4µM*	1.2
COc1ccc(CCNS(=O)(=O)c2cc3c4c(c2)C(C)C(=O)N4CCC3)cc1OC (stereo unspecified)	-0.5%	-1.5	13.5%	0.0%	?	-2.7
COc1ccc(/C=C/C(=O)NNC(=O)C(C)Oc2ccccc2F)cc1OC (stereo unspecified)	0.8%	.	.	.	.	.
Cc1[nH]n(-c2cccc(Cl)c2)c(=O)c1C=NCC(C)C	-11.2%	95.5*	.	250.3%	184.4%	42.8*
Cc1nnc(SCC(=O)Nc2nccs2)s1	12.9%	1.3	?	18.9%	-28.5%	-1.9
Cc1c(C(=O)NCCN2CCCC(O)C2)oc2c(F)cccc12 (stereo unspecified)	-4.0%	10.0	6.8%	36.0%	-19.8%	-4.0
CCOc1ccc(C(=O)NCC(=O)NCC2CCCCC2)cc1OCC	-1.4%	-5.5	8.6%	-2.0%	-8.8%	-3.6
CCCn1c(NCc2ccc3c(c2)OCO3)nc2ccccc21	1.2%	33.7	-4.6%	-27.5%	?	20.5*
CCc1ccc2nc(N)sc2c1	-18.1%	75.1*	-30.1%	i	255.8%	39.4*
COc1cccc(N=Nc2c(O)[nH]c(=S)[nH]c2=O)c1	0.3%	46.8*	1.2%	-0.9%	?	30.9*
COc1ccc(NC(=O)COC(=O)Cc2c(F)cccc2Cl)cc1	-1.6%	33.5*	.	-8.6%	13.4%	44.6*
O=C(COc1ccccc1Cl)Nc1ccc(N2CCCC2)cc1	-1.2%	53.5*	-5.2%	2.8%	1.9%	25.5*
COc1ccc(CNC(=O)Cc2c[nH]c3ccccc23)cc1OC	-0.9%	-2.7	8.9%	16.7%	30.0%	-1.9

Screens: PubChem, National Center for Advancing Translational Sciences (NCATS)
